# Where two headings read alike, the source gives them in different places.
# Experiments:
# TAK1 = system: T1, TAK1; details: concentration: 1 μM, replicates: in singlicate; n = 1
# T1 construct: gene MAP3K7
# TAOK1 = details: concentration: 1 μM, replicates: in singlicate; n = 1
# TAOK2 = details: concentration: 1 μM, replicates: in singlicate; n = 1
# TAOK3 = details: concentration: 1 μM, replicates: in singlicate; n = 1
# TBK1 = details: concentration: 1 μM, replicates: in singlicate; n = 1
# TEC = details: concentration: 1 μM, replicates: in singlicate; n = 1
# TESK1 = details: concentration: 1 μM, replicates: in singlicate; n = 1
# TGFBR1 = details: n = 1
# TGFBR2 = details: concentration: 1 μM, replicates: in singlicate; n = 1
# TIE1 = details: concentration: 1 μM, replicates: in singlicate; n = 1
# TIE2 = system: T2, TIE2; details: concentration: 1 μM, replicates: in singlicate; n = 1
# T2 construct: gene TEK
# TLK1 = details: concentration: 1 μM, replicates: in singlicate; n = 1
# TLK2 = details: concentration: 1 μM, replicates: in singlicate; n = 1
# TNIK = details: concentration: 1 μM, replicates: in singlicate; n = 1
# TNK1 = details: concentration: 1 μM, replicates: in singlicate; n = 1
# TNK2 = details: concentration: 1 μM, replicates: in singlicate; n = 1
# TNNI3K = details: concentration: 1 μM, replicates: in singlicate; n = 1
# TRKA = system: T3, TRKA; details: concentration: 1 μM, replicates: in singlicate; n = 1
# T3 construct: gene NTRK1
# TRKB = details: concentration: 1 μM, replicates: in singlicate; n = 1
# TRKC = system: T4, TRKC; details: concentration: 1 μM, replicates: in singlicate; n = 1
# T4 construct: gene NTRK3
# [1] = concentration: 1 μM, replicates: in singlicate
# 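Further: KINOMEscan kinase panel screen.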
smiles,measurement,setting,value
COc1cc2nccc(Nc3ccc(OCc4ccc(NC(C)=O)cc4)cc3)c2cc1OC.Cl [GW440135],%Inh,TAK1,0%
same,%Inh,TAOK1,0%
same,%Inh,TAOK2,0%
same,%Inh,TAOK3,1%
same,%Inh,TBK1,0%
same,%Inh,TEC,0%
same,%Inh,TESK1,13%
same,%Inh,TGFBR1; [1],21%
same,%Inh,TGFBR2,5%
same,%Inh,TIE1,1%
same,%Inh,TIE2,1%
same,%Inh,TLK1,0%
same,%Inh,TLK2,0%
same,%Inh,TNIK,0%
same,%Inh,TNK1,0%
same,%Inh,TNK2,16%
same,%Inh,TNNI3K,0%
same,%Inh,TRKA,37%
same,%Inh,TRKB,0%
same,%Inh,TRKC,21%
O=c1cc(N2CCOCC2)nc2n(Cc3ccc(F)c(Cl)c3)ccn12 [GSK2297099],%Inh,TAK1,2%
same,%Inh,TAOK1,0%
same,%Inh,TAOK2,0%
same,%Inh,TAOK3,0%
same,%Inh,TBK1,17%
same,%Inh,TEC,12%
same,%Inh,TESK1,12%
same,%Inh,TGFBR1; [1],35%
same,%Inh,TGFBR2,0%
same,%Inh,TIE1,0%
same,%Inh,TIE2,0%
same,%Inh,TLK1,11%
same,%Inh,TLK2,22%
same,%Inh,TNIK,0%
same,%Inh,TNK1,0%
same,%Inh,TNK2,10%
same,%Inh,TNNI3K,0%
same,%Inh,TRKA,0%
same,%Inh,TRKB,0%
same,%Inh,TRKC,0%
COc1ccc(-c2coc3ccc(-c4nnc(SCc5cccc(C#N)c5)o4)cc23)cc1,%Inh,TAK1,23%
same,%Inh,TAOK1,0%
same,%Inh,TAOK2,10%
same,%Inh,TAOK3,0%
same,%Inh,TBK1,10%
same,%Inh,TEC,0%
same,%Inh,TESK1,0%
same,%Inh,TGFBR1; [1],11%
same,%Inh,TGFBR2,0%
same,%Inh,TIE1,17%
same,%Inh,TIE2,5%
same,%Inh,TLK1,25%
same,%Inh,TLK2,0%
same,%Inh,TNIK,21%
same,%Inh,TNK1,10%
same,%Inh,TNK2,0%
same,%Inh,TNNI3K,20%
same,%Inh,TRKA,17%
same,%Inh,TRKB,0%
same,%Inh,TRKC,3%
Cc1cccc(-c2cc(-c3c[nH]nc3-c3ccccn3)ccn2)c1 [GW679395],%Inh,TAK1,0%
same,%Inh,TAOK1,0%
same,%Inh,TAOK2,0%
same,%Inh,TAOK3,0%
same,%Inh,TBK1,12%
same,%Inh,TEC,0%
same,%Inh,TESK1,9%
same,%Inh,TGFBR1; 1 µM,57%
same,%Inh,TGFBR2,0%
same,%Inh,TIE1,0%
same,%Inh,TIE2,0%
same,%Inh,TLK1,0%
same,%Inh,TLK2,0%
same,%Inh,TNIK,59%
same,%Inh,TNK1,0%
same,%Inh,TNK2,4%
same,%Inh,TNNI3K,9%
same,%Inh,TRKA,0%
same,%Inh,TRKB,13%
same,%Inh,TRKC,20%
Cc1cc(Nc2nc(-c3cccc(C)n3)nc3ccccc23)ccn1 [GW872411],%Inh,TAK1,0%
same,%Inh,TAOK1,0%
same,%Inh,TAOK2,29%
same,%Inh,TAOK3,0%
same,%Inh,TBK1,0%
same,%Inh,TEC,1%
same,%Inh,TESK1,0%
same,%Inh,TGFBR1; 1 µM,83%
same,%Inh,TGFBR2,0%
same,%Inh,TIE1,0%
same,%Inh,TIE2,13%
same,%Inh,TLK1,0%
same,%Inh,TLK2,15%
same,%Inh,TNIK,13%
same,%Inh,TNK1,25%
same,%Inh,TNK2,0%
same,%Inh,TNNI3K,0%
same,%Inh,TRKA,0%
same,%Inh,TRKB,0%
same,%Inh,TRKC,0%
CCC(=O)c1c(-c2ccccc2)c2cc(Cl)ccc2c(=O)n1Cc1ccc(C(=O)O)cc1,%Inh,TAK1,0%
same,%Inh,TAOK1,0%
same,%Inh,TAOK2,0%
same,%Inh,TAOK3,0%
same,%Inh,TBK1,0%
same,%Inh,TEC,10%
same,%Inh,TESK1,6%
same,%Inh,TGFBR1; [1],11%
same,%Inh,TGFBR2,0%
same,%Inh,TIE1,0%
same,%Inh,TIE2,0%
same,%Inh,TLK1,0%
same,%Inh,TLK2,0%
same,%Inh,TNIK,0%
same,%Inh,TNK1,0%
same,%Inh,TNK2,0%
same,%Inh,TNNI3K,0%
same,%Inh,TRKA,0%
same,%Inh,TRKB,0%
same,%Inh,TRKC,0%
CN1C(=O)C(Nc2ccccc2)=C(c2ccccc2)C1=O [SB-300079],%Inh,TAK1,0%
same,%Inh,TAOK1,0%
same,%Inh,TAOK2,34%
same,%Inh,TAOK3,0%
same,%Inh,TBK1,21%
same,%Inh,TEC,0%
same,%Inh,TESK1,2%
same,%Inh,TGFBR1; [1],22%
same,%Inh,TGFBR2,0%
same,%Inh,TIE1,0%
same,%Inh,TIE2,0%
same,%Inh,TLK1,3%
same,%Inh,TLK2,41%
same,%Inh,TNIK,7%
same,%Inh,TNK1,0%
same,%Inh,TNK2,0%
same,%Inh,TNNI3K,0%
same,%Inh,TRKA,0%
same,%Inh,TRKB,9%
same,%Inh,TRKC,11%
CN(C)c1cc(-c2ccc3c(N)n[nH]c3c2)nc(N)n1 [GSK2219329],%Inh,TAK1,0%
same,%Inh,TAOK1,0%
same,%Inh,TAOK2,0%
same,%Inh,TAOK3,0%
same,%Inh,TBK1,9%
same,%Inh,TEC,1%
same,%Inh,TESK1,76%
same,%Inh,TGFBR2,0%
same,%Inh,TIE1,0%
same,%Inh,TIE2,0%
same,%Inh,TLK1,9%
same,%Inh,TLK2,0%
same,%Inh,TNIK,0%
same,%Inh,TNK1,0%
same,%Inh,TNK2,1%
same,%Inh,TNNI3K,0%
same,%Inh,TRKA,0%
same,%Inh,TRKB,0%
same,%Inh,TRKC,0%

# Source: paper PMC5540273 (PLoS ONE, 2017)
